This note sets out measurements from the OligoGym collection.
Further: reference of the scale not given here.

One assay addresses OTP. The assay is described as follows: pooled miR-30 sensor sort-seq; sequence = guide strand. Particulars: shRNA.
In turn, TTACAAAAGAAAATTTTGCTTA yielded a sensor-assay potency score (higher = more potent) of -0.204.

Consider TTATCTACACAAAACATCCTAT, for which the sensor-assay potency score (higher = more potent) was -0.185.

As for TTCTACACTCTCACACAGTTGT, the sensor-assay potency score (higher = more potent) stood at 0.376.

Consider TTTATCTACACAAAACATCCTA, for which the sensor-assay potency score (higher = more potent) was found to be 0.114.

As to AACATATCACAAATTGACCAGT, the sensor-assay potency score (higher = more potent) was -0.538.

Turning to TTAAGTTAAAACATATCACAAA, the sensor-assay potency score (higher = more potent) is -1.23.

The sequence TTGACCAGTATGTAACAAGAAT gave a sensor-assay potency score (higher = more potent) of -1.1.

As to TTGGTAGCAATGCTTGTCCTCC, the sensor-assay potency score (higher = more potent) was -0.441.

The sequence TTTCTCTGTACAAAGTTGCAGG registered a sensor-assay potency score (higher = more potent) of -0.634.

On to TTCCTCGTCACATGACTGCTTT, for which the sensor-assay potency score (higher = more potent) was -0.353.

For another assay, the target named is OXGR1. Described as above. The following applies: shRNA.
AATAGTATTGAGTTCATCCGAA: the sensor-assay potency score (higher = more potent) was -0.145.

TTACTTTGCATCTCACTGTTGA registered a sensor-assay potency score (higher = more potent) of 0.106.

The sequence TTTCTTTGCTTGCTCAAGGTTC gave a sensor-assay potency score (higher = more potent) of -0.282.

With TTGCATCTCACTGTTGAGCAGA, the sensor-assay potency score (higher = more potent) is -0.0433.

In turn, TACAACTGCACATCGAGTTTTG showed a sensor-assay potency score (higher = more potent) of -0.712.

Consider TTCAGCATAATGATGGTGCTGC, for which the sensor-assay potency score (higher = more potent) amounted to 0.6.

TTGAAATGGAAGCTGAAGCGGA gave a sensor-assay potency score (higher = more potent) of 0.195.

Regarding TAATAGTATTGAGTTCATCCGA, the sensor-assay potency score (higher = more potent) is -0.637.

In turn, TGAATGATCACACAGTAGCGGA showed a sensor-assay potency score (higher = more potent) of -1.12.

Sequence TAATTTTCTTTGCTTGCTCAAG showed a sensor-assay potency score (higher = more potent) of -1.24.

The sequence TTGAGTTCATCCGAACTGGTGA yielded a sensor-assay potency score (higher = more potent) of 0.378.

Consider TACAGGTTGAAATGGAAGCTGA, for which the sensor-assay potency score (higher = more potent) was -0.61.

A further assay deals with OXSR1. The assay is described as above. The following applies: shRNA.
Regarding TTTACTAACGGAACTCTGGGGA, the sensor-assay potency score (higher = more potent) is 0.644.

Sequence TAATCTTAGTACTAGACTGATT showed a sensor-assay potency score (higher = more potent) of -1.17.

For the sequence TTTCTTGTGAACCTGATCCTGA, the sensor-assay potency score (higher = more potent) is 0.134.

Regarding TTAATCTTAGTACTAGACTGAT, the sensor-assay potency score (higher = more potent) was -0.309.

In turn, TATCTGAGCCTTCGACACCAGA returned a sensor-assay potency score (higher = more potent) of -1.2.

With TTCATCATCACTCCACTCCCAG, the sensor-assay potency score (higher = more potent) is -0.375.

The sequence TTTGATTGCCACTTTCTCCTTT had a sensor-assay potency score (higher = more potent) of 0.477.

TTTCTTTATCTTGAACACCAGT had a sensor-assay potency score (higher = more potent) of -0.815.

With TATTGATTCTTTCACTCGGGGA, the sensor-assay potency score (higher = more potent) is -0.811.

As for TCTTGGTTTCTTGTGAACCTGA, the sensor-assay potency score (higher = more potent) is -0.403.

As for TTGAAGAAATTCTTTATTCTTT, the sensor-assay potency score (higher = more potent) was -0.617.

TTGTCTGTAAAAACAATCCAAA registered a sensor-assay potency score (higher = more potent) of -1.04.

For a further assay, the target named is P2RX3. Described as above. The following applies: shRNA.
As to TTCAGTAACAATCATCTTGGTG, the sensor-assay potency score (higher = more potent) was -0.0732.

In turn, TTGTCCAAGTCGCACACCCAGC showed a sensor-assay potency score (higher = more potent) of -1.44.

The sequence TTCCACTGTGTCCACCTCCGTG came in with a sensor-assay potency score (higher = more potent) of -1.06.

As to TACCTGGTAAGCCTTCTCGTGC, the sensor-assay potency score (higher = more potent) was -1.6.

The sequence TATACCAGCACGTCGAAGCGGA had a sensor-assay potency score (higher = more potent) of -0.313.

In the case of TTTCTCAGAAACGCTGTCGAGC, the sensor-assay potency score (higher = more potent) is -0.254.
